{"source": "the supplement of paper PMC10338343", "note": "± gives the standard deviation."}
{"test_system": "MILI (PIWIL2) piRISC loaded with piRNA #1 (26 nt)", "assay": "pre-steady-state target cleavage rate (min^-1); guide: piRNA #1 5'p-UGAGGUAGUAGGUUGUAUAGUAUCCA; MIWI and MILI are mouse PIWI proteins and EfPiwi is from a freshwater sponge; tags in brackets are library labels; higher = faster piRNA-guided slicing of the target", "conditions": "auxiliary factor: 500 nM mouse GTSF1", "in_short": "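Sequencing of uncleaved targets, normalised to depth and to weakly complementary targets, was the readout of this Cleave-'n-Seq assay. A transcribed, DNA-blocked target RNA library (0.1 nM) was mixed with 1 nM active affinity-purified piRISC carrying one synthetic guide, with or without 500 nM GTSF1 partner protein, in HEPES–potassium acetate buffer at 33 °C for 0–8 or 0–960 min. Three trials were pooled, k3 was capped at 0.0001 min^-1, and a burst-and-steady-state fit gave the pre-steady-state cleavage rate.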"}
{"sequence": "GGAGACCUAUGAAUACAUCCUACUACCUCA", "pre-steady-state target cleavage rate": "0.012 ± 0.0031"}
{"sequence": "GGAGACCUUACUUUACAACCUACUACCUCA", "pre-steady-state target cleavage rate": "0.129 ± 0.01"}
{"sequence": "GGAGACCUAACUAUUGUACCUACUACCUCA", "pre-steady-state target cleavage rate": "0.00477 ± 0.0036"}
{"sequence": "GGAGACCAUAGUAUACUACCUACUACCUCA", "pre-steady-state target cleavage rate": "0.131 ± 0.013"}
{"sequence": "GGAGACCUAACUUUACAACGUACUACCUCA", "pre-steady-state target cleavage rate": "0.00988 ± 0.0052"}
{"sequence": "GGAGACCAUACUUUACAACCUACUACGUCA", "pre-steady-state target cleavage rate": "0.0972 ± 0.016"}
{"sequence": "GGAGACCUAUGAAUACAAGGUACUACCUCA", "pre-steady-state target cleavage rate": "0.00378 ± 0.003"}
{"sequence": "GGAGACCUUACUAUAGAACCUACUACCUGA", "pre-steady-state target cleavage rate": "0.0254 ± 0.0086"}
{"sequence": "GGAGACCUAUGAAAACAACCUACUUCCUCA", "pre-steady-state target cleavage rate": "0.00368 ± 0.002"}
{"sequence": "GGAGACCUUACUAUACAACCUACAUGCUCA", "pre-steady-state target cleavage rate": "0.0591 ± 0.012"}
{"sequence": "GGAGACCUUACUAUACAUCCUACUUCCUCA", "pre-steady-state target cleavage rate": "0.183 ± 0.031"}
{"sequence": "GGAGACCUAUGUAUACUACCUAGUACCUCA", "pre-steady-state target cleavage rate": "0.00575 ± 0.0022"}
{"sequence": "GGAGACCUAUCUAUACUACCUACUACGUCA", "pre-steady-state target cleavage rate": "0.0241 ± 0.0069"}
{"sequence": "GGAGACCUAUGUAUACAACCAACUACCUCA", "pre-steady-state target cleavage rate": "0.0033 ± 0.002"}
{"sequence": "GGAGACCUAUGUAUACAUCCUAGUACCUCA", "pre-steady-state target cleavage rate": "0.015 ± 0.0049"}
{"sequence": "GGAGACCUUUCUUUACAACCUACUACCUCA", "pre-steady-state target cleavage rate": "0.07 ± 0.012"}
